# “And” between values parts separate entries of the source, which are not always exact repeats. Equal entries are not always repeated. Inconclusive results are not listed. Some structures have more than one record in an assay (separate samples or runs), and their calls can disagree. The source made the active and inactive calls. How the source made its calls: active means hit-call score of the fitted dose curve at least 0.9, where 1 is the maximum; inconclusive means response in the unintended direction; inactive means score below 0.9.
# Molecular target: human Matrix Metalloproteinase-7 (MMP7), MMP7 (gene 4316) (UniProt P09237)
# Sequence (P09237 whole entry, looked up): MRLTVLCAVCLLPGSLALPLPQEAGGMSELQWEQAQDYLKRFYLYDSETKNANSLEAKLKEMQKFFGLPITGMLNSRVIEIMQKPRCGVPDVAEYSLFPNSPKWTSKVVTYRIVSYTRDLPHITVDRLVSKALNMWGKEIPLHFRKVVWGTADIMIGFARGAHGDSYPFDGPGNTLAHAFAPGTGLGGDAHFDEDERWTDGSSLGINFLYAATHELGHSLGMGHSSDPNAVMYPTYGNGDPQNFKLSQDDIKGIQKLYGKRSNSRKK
# Experiment: NVS_ENZ_hMMP7: NovaScreen (NVS) Enzymatic Assay for human Matrix Metalloproteinase-7 (MMP7) (AID 2283183)
# Outline: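 Cell-free fluorescence enzymatic assay read 1 h after compound addition, activity loss analyzed against DMSO. Primary duplicate testing at 25 uM; compounds meeting threshold rerun in singleton concentration-response up to 50 uM.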
row,Structure (SMILES),outcome
1,COc1nc(C)nc(NC(=O)NS(=O)(=O)c2ccccc2CCC(F)(F)F)n1,inactive
2,COc1ccc(C(c2ccc(OC)cc2)C(Cl)(Cl)Cl)cc1,inactive
3,CNC(=S)S,inactive
4,CCOP(=S)(OCC)SCn1c(=O)oc2cc(Cl)ccc21,inactive
5,N#Cc1cc(Br)c(O)c(Br)c1,inactive

# Molecular target: human Matrix Metalloproteinase-3 (MMP3), MMP3 (gene 4314) (UniProt P08254)
# Sequence (P08254 whole entry, looked up): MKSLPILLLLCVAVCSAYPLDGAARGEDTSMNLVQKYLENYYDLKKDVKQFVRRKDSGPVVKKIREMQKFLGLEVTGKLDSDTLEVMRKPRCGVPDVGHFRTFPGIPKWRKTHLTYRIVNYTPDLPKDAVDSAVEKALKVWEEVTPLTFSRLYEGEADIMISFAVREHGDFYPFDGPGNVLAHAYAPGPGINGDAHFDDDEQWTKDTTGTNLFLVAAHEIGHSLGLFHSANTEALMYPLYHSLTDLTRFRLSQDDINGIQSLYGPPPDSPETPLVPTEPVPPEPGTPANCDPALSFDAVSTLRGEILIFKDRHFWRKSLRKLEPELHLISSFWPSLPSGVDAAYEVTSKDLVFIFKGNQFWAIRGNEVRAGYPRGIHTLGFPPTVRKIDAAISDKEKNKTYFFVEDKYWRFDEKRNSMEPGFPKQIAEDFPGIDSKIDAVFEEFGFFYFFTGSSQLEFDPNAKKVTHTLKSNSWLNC
# Experiment: NVS_ENZ_hMMP3: NovaScreen (NVS) Enzymatic Assay for human Matrix Metalloproteinase-3 (MMP3) (AID 2283185)
# Outline: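 Cell-free recombinant human MMP3 activity, fluorescence intensity read 1 h after dosing. Primary screen duplicate at 25 uM, actives retested in concentration series; loss of signal vs DMSO baseline.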
row,Structure (SMILES),outcome
1,N#Cc1nn(-c2c(Cl)cc(C(F)(F)F)cc2Cl)c(N)c1S(=O)C(F)(F)F (stereo not given),inactive
2,CNC(=S)S,inactive
3,CO/C=C(/C(=O)OC)c1ccccc1Oc1cc(Oc2ccccc2C#N)ncn1,inactive
4,COC(=O)C=C(C)OP(=O)(OC)OC,inactive
5,O=C(O)c1nc(Cl)ccc1Cl,inactive

# Molecular target: human Matrix Metalloproteinase-9 (MMP9), MMP9 (gene 4318) (UniProt P14780)
# Experiment: NVS_ENZ_hMMP9: NovaScreen (NVS) Enzymatic Assay for human Matrix Metalloproteinase-9 (MMP9) (AID 2283190);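 further: cell-free recombinant MMP9 protease activity read by fluorescent substrate signal; active means inhibition seen as loss of fluorescence signal versus DMSO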
# Outline: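 Screening concentration 25 uM, duplicate wells, then dose series for confirmation. Cell-free enzymatic reaction measured by fluorescence intensity 1 h post-dosing; decreased signal versus DMSO taken as activity.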
Structure (SMILES),outcome,AC50
COc1ccc(C(c2ccc(OC)cc2)C(Cl)(Cl)Cl)cc1,inactive,–
CC1COC(Cn2cncn2)(c2ccc(Oc3ccc(Cl)cc3)cc2Cl)O1 (stereo not given),inactive,–
CCOC(=O)CC(SP(=S)(OC)OC)C(=O)OCC (stereo not given),inactive,–
C=CCC1=C(C)C(OC(=O)C2C(C=C(C)C)C2(C)C)CC1=O (stereo not given),–,0.793 µM (active)
CCCCNC(=O)n1c(NC(=O)OC)nc2ccccc21,inactive,–

# Molecular target: human Phosphodiesterase 4A1 (PDE4A1), PDE4A (gene 5141) (UniProt P27815)
# Sequence (P27815 whole entry, looked up): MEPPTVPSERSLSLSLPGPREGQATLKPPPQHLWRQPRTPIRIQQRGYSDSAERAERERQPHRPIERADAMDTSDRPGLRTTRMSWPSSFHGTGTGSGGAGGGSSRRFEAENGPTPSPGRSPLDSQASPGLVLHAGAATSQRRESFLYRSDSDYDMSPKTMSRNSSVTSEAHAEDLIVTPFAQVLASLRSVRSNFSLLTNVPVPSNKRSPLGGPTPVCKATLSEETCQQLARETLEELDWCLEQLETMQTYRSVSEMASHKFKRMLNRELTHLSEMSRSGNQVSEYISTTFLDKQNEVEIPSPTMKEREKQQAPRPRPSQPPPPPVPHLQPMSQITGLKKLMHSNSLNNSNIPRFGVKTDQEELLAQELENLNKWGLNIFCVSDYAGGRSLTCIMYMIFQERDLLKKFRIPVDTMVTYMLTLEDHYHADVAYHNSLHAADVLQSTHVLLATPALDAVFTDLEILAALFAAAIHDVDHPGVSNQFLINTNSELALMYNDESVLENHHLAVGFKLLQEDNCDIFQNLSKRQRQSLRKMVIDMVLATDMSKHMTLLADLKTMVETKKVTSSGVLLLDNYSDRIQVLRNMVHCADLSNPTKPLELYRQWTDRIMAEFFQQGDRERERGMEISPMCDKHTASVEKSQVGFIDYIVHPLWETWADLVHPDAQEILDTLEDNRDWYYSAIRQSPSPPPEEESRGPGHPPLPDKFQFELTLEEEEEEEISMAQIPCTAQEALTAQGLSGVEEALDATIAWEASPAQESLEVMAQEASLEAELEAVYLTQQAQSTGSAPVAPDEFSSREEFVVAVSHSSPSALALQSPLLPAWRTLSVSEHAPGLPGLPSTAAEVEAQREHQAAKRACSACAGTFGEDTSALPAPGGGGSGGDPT
# Experiment: NVS_ENZ_hPDE4A1: NovaScreen (NVS) Enzymatic Assay for human Phosphodiesterase 4A1 (PDE4A1) (AID 2283191)
# Outline: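 Cell-free recombinant human PDE4A1 with fluorescent substrate; product separated by electrophoretic mobility shift, 1 h. Screened at 25 uM, then up to 50 uM in concentration-response; loss of signal fitted against DMSO.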
Structure (SMILES),AC50,outcome
CCNc1nc(Cl)nc(NC(C)C)n1,1.22 µM (active),–
COc1nc(NC(C)C)nc(NC(C)C)n1,13.4 µM (active),–
CCNc1nc(Cl)nc(NCC)n1,8.46 µM (active),–
CCOC(=O)CC(SP(=S)(OC)OC)C(=O)OCC (stereo not given),–,inactive
CO/C=C(/C(=O)OC)c1ccccc1Oc1cc(Oc2ccccc2C#N)ncn1,14 µM (active),inactive
CCOP(=S)(OCC)SCn1c(=O)oc2cc(Cl)ccc21,9.57 µM (active),–
CON(C)C(=O)Nc1ccc(Cl)c(Cl)c1,3.85 µM (active),–
CCCN(CCC)c1c([N+](=O)[O-])cc(S(N)(=O)=O)cc1[N+](=O)[O-],–,inactive

# Molecular target: cAMP-dependent protein kinase catalytic subunit alpha (Homo sapiens) (UniProt P17612)
# Experiment: NVS_ENZ_hPKA: NovaScreen (NVS) Enzymatic Assay for human Protein Kinase A (PKA) (AID 2283192)
# Outline: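 Recombinant human PKA with specific fluorescent substrate, product separated by electrophoretic mobility shift, read 1 h after dosing. Primary screen at 25 uM in duplicate; actives then run in concentration-response up to 50 uM, activity relative to DMSO.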
row,Structure (SMILES),outcome
1,N#Cc1nn(-c2c(Cl)cc(C(F)(F)F)cc2Cl)c(N)c1S(=O)C(F)(F)F (stereo not given),inactive
2,CNC(=S)S,inactive
3,COc1nc(C)nc(NC(=O)NS(=O)(=O)c2ccccc2Cl)n1,inactive

# Molecular target: human Phosphodiesterase 5 (PDE5), PDE5A (gene 8654) (UniProt O76074)
# Experiment: NVS_ENZ_hPDE5: NovaScreen (NVS) Enzymatic Assay for human Phosphodiesterase 5 (PDE5) (AID 2283194)
# Outline: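 Recombinant human PDE5 with specific substrate, read 1 h after dosing by fluorescence with electrophoretic mobility-shift separation of substrate and product. Initial single-concentration duplicate screen at 25 uM, actives followed in concentration series; loss of activity versus DMSO.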
Structure (SMILES),AC50,outcome
CCNc1nc(Cl)nc(NC(C)C)n1,4.96 µM (active) and 8.17 µM (active),–
COc1nc(C)nc(NC(=O)NS(=O)(=O)c2ccccc2CCC(F)(F)F)n1,25 µM (active),–
CC1COC(Cn2cncn2)(c2ccc(Oc3ccc(Cl)cc3)cc2Cl)O1 (stereo not given),–,inactive
Cc1ccc(-c2c(Cl)nc(C#N)n2S(=O)(=O)N(C)C)cc1,11.7 µM (active),–
O=C(Nc1ccccc1)Nc1ccnc(Cl)c1,10 µM (active),–
CCOP(=S)(OCC)SCn1c(=O)oc2cc(Cl)ccc21,–,inactive
CON(C)C(=O)Nc1ccc(Cl)c(Cl)c1,7.19 µM (active) and 9.03 µM (active),–
CCCCNC(=O)n1c(NC(=O)OC)nc2ccccc21,–,inactive
CCCN(CCC)c1c([N+](=O)[O-])cc(S(N)(=O)=O)cc1[N+](=O)[O-],–,inactive

# Molecular target: human Phosphoinositide 3-kinase alpha (PI3Ka), PIK3CA (gene 5290) (UniProt P42336)
# Sequence (P42336 whole entry, looked up): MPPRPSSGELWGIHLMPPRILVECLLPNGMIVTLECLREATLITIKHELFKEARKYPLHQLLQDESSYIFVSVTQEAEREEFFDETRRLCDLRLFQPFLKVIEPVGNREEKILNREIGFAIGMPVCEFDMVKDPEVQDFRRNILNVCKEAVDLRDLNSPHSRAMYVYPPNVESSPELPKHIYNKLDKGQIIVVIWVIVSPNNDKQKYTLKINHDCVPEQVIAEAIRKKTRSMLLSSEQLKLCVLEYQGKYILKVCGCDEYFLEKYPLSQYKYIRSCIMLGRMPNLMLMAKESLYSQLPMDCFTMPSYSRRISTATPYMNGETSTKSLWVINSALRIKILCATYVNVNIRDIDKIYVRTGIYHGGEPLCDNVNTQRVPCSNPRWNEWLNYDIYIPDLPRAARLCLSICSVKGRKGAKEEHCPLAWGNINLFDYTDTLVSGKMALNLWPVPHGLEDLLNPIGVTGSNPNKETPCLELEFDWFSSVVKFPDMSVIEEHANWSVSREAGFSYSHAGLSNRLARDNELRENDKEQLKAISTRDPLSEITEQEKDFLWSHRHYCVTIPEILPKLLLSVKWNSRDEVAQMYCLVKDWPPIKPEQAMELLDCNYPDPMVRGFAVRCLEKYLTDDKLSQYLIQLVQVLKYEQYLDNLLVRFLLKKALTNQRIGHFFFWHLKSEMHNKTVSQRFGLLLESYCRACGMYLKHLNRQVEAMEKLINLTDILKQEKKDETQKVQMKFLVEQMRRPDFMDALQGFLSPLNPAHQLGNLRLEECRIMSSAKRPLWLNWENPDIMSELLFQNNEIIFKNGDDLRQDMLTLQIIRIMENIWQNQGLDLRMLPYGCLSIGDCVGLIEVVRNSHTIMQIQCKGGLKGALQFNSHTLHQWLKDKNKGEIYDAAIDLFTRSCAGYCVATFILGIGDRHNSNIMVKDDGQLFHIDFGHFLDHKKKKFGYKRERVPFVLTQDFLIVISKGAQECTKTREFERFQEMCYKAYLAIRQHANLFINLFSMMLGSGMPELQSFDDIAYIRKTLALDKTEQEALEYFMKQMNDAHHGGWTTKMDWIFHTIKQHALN
# Experiment: NVS_ENZ_hPI3Ka: NovaScreen (NVS) Enzymatic Assay for human Phosphoinositide 3-kinase alpha (PI3Ka) (AID 2283196)
# Outline: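 Duplicate single-point screen (25 uM), then singleton dose-response (max 50 uM) for compounds meeting the threshold. Cell-free kinase reaction, 1 h; fluorescent mobility-shift readout.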
row,Structure (SMILES),outcome
1,N#Cc1nn(-c2c(Cl)cc(C(F)(F)F)cc2Cl)c(N)c1S(=O)C(F)(F)F (stereo not given),inactive
2,COc1nc(C)nc(NC(=O)NS(=O)(=O)c2ccccc2CCC(F)(F)F)n1,inactive
3,CS/C(C)=N/OC(=O)N(C)SN(C)C(=O)O/N=C(\C)SC,inactive
4,COC(=O)c1ccccc1C(=O)OC,inactive
5,CO/C=C(/C(=O)OC)c1ccccc1Oc1cc(Oc2ccccc2C#N)ncn1,inactive
6,CC1=C(C(=O)Nc2ccccc2)SCCO1,inactive
7,CN(C)C(=S)SSC(=S)N(C)C,inactive
8,CCCN(CCC)c1c([N+](=O)[O-])cc(S(N)(=O)=O)cc1[N+](=O)[O-],inactive

# Molecular target: PPP2CA (gene 5515) (UniProt P67775)
# Sequence (P67775 whole entry, looked up): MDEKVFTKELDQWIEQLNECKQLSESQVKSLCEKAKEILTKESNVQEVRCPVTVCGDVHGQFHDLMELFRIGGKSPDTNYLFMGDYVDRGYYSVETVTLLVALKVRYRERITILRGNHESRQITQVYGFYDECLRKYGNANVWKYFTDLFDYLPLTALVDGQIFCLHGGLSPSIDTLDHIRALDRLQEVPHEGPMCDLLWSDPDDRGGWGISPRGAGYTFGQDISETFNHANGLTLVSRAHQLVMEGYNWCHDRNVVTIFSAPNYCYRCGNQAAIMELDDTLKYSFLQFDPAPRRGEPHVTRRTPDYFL
# Experiment: NVS_ENZ_hPPP2CA: NovaScreen (NVS) Enzymatic Assay for human Protein Phosphatase 2 Aatalytic subunit Alpha (PPP2CA) (AID 2283199)
# Outline: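 Recombinant human PPP2CA with fluorescent substrate; product separated from substrate by electrophoretic mobility shift, read 1.33 h after dosing. Duplicate single-point at 25 uM, then singleton concentration-response up to 50 uM; loss of signal versus DMSO.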
row,Structure (SMILES),outcome
1,COc1nc(C)nc(NC(=O)NS(=O)(=O)c2ccccc2Cl)n1,inactive
2,CCOC(=O)CC(SP(=S)(OC)OC)C(=O)OCC (stereo not given),inactive
3,COc1cnc(OC)n2nc(NS(=O)(=O)c3c(OCC(F)F)cccc3C(F)(F)F)nc12,inactive
4,CCCN(CCC)c1c([N+](=O)[O-])cc(S(N)(=O)=O)cc1[N+](=O)[O-],inactive

# Molecular target: Serine/threonine-protein phosphatase PP1-alpha catalytic subunit (Homo sapiens) (UniProt P62136)
# Sequence (P62136 whole entry, looked up): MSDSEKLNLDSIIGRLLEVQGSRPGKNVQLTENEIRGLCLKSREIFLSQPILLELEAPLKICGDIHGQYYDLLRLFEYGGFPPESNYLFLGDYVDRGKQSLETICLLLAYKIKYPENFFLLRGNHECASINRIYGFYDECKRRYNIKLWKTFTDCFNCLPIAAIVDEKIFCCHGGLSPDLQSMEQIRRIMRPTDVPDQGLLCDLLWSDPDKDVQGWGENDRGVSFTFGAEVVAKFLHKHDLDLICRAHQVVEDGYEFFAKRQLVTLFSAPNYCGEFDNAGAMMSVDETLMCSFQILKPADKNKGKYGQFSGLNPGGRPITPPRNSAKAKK
# Experiment: NVS_ENZ_hPPP1CA: NovaScreen (NVS) Enzymatic Assay for human Protein Phosphatase 1 Aatalytic subunit Alpha (PPP1CA) (AID 2283200)
# Outline: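 Recombinant enzyme activity read by fluorescence with electrophoretic mobility shift separating substrate from product, 1.33 h after dosing; loss of signal vs DMSO baseline. Primary screen in duplicate at 25 uM; actives retested in concentration-response up to 50 uM.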
row,Structure (SMILES),outcome
1,CCCCNC(=O)OCC#CI,inactive
2,Oc1ccccc1-c1ccccc1,inactive
3,CCOC(=O)CC(SP(=S)(OC)OC)C(=O)OCC (stereo not given),inactive
4,Cc1cc(Cl)ccc1OCC(=O)O,inactive
5,CCCN(CCC)c1c([N+](=O)[O-])cc(S(N)(=O)=O)cc1[N+](=O)[O-],inactive

# Molecular target: Tyrosine-protein phosphatase non-receptor type 11 (Homo sapiens) (UniProt Q06124)
# Sequence (Q06124 whole entry, looked up): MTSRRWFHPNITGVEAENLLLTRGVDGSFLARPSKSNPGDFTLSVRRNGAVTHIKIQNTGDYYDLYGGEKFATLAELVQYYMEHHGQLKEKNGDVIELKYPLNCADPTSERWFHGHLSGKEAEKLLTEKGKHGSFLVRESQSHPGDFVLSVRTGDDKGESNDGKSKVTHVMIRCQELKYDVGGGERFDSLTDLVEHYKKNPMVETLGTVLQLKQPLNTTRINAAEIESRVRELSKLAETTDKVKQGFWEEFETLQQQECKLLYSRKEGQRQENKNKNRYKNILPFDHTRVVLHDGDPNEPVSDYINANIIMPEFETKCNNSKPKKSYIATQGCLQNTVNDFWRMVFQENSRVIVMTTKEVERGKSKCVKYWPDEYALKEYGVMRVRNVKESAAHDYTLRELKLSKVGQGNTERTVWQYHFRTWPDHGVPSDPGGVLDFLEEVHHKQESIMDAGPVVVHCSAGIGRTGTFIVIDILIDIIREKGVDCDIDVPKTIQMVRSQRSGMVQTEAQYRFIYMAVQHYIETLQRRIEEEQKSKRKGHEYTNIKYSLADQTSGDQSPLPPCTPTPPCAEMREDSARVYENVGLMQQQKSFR
# Experiment: NVS_ENZ_hPTPN11: NovaScreen (NVS) Enzymatic Assay for human Protein Tyrosine Phosphatase Non-receptor Type 11 (PTPN11) (AID 2283202)
# Outline: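 Recombinant human PTPN11 activity on a fluorescent substrate, with substrate/product separated by electrophoretic mobility shift; read 0.5 h after dosing, loss of signal vs DMSO. Duplicate 25 uM screen, then concentration-response up to 50 uM.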
row,Structure (SMILES),outcome
1,COc1ccc(C(c2ccc(OC)cc2)C(Cl)(Cl)Cl)cc1,inactive
2,CNC(=S)S,inactive
3,CCCCOC(=O)c1ccccc1C(=O)OCCCC,inactive
4,CCCN(CCC)c1c([N+](=O)[O-])cc(S(N)(=O)=O)cc1[N+](=O)[O-],inactive

# Molecular target: human Phosphatase and Tensin Homolog (PTEN), PTEN (gene 5728) (UniProt P60484)
# Sequence (P60484 whole entry, looked up): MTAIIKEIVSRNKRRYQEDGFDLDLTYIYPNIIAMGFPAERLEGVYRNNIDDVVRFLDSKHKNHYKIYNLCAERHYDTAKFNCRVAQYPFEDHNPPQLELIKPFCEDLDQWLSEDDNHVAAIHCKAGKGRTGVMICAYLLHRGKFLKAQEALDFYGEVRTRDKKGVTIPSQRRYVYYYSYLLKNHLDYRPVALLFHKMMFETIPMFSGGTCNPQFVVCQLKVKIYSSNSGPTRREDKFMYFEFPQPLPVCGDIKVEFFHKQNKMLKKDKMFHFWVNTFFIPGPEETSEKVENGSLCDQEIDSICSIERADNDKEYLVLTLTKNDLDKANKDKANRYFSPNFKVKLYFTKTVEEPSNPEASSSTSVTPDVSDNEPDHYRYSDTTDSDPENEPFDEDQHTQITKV
# Experiment: NVS_ENZ_hPTEN: NovaScreen (NVS) Enzymatic Assay for human Phosphatase and Tensin Homolog (PTEN) (AID 2283203)
# Outline: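 Cell-free recombinant human PTEN with fluorescent substrate; product separated by electrophoretic mobility shift and read by fluorescence 1 h after dosing. Primary screen in duplicate at 25 uM, actives followed in concentration series versus DMSO.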
row,Structure (SMILES),outcome
1,C#CCOS(=O)OC1CCCCC1Oc1ccc(C(C)(C)C)cc1 (stereo not given),inactive
2,Cc1ccc(-c2c(Cl)nc(C#N)n2S(=O)(=O)N(C)C)cc1,inactive
3,CON(C)C(=O)Nc1ccc(Cl)c(Cl)c1,inactive

# Source: PubChem BioAssay (EPA / NIEHS)
